40 compounds from PubChem BioAssay (EPA / NIEHS) can be followed below.

Values joined by “and” are separate entries in the source; they are usually repeats but may differ in a detail not shown here. Equal entries are not always repeated. Inconclusive results are not listed. Active and inactive are the calls of the source. The calls were made as follows: active = hit-call score of the fitted dose curve at least 0.9, where 1 is the maximum; inconclusive = response in the unintended direction; inactive = score below 0.9.

Sequence of human p21 Activated Kinase 4 (PAK4), PAK4 (gene 10298) (O96013 whole entry, looked up): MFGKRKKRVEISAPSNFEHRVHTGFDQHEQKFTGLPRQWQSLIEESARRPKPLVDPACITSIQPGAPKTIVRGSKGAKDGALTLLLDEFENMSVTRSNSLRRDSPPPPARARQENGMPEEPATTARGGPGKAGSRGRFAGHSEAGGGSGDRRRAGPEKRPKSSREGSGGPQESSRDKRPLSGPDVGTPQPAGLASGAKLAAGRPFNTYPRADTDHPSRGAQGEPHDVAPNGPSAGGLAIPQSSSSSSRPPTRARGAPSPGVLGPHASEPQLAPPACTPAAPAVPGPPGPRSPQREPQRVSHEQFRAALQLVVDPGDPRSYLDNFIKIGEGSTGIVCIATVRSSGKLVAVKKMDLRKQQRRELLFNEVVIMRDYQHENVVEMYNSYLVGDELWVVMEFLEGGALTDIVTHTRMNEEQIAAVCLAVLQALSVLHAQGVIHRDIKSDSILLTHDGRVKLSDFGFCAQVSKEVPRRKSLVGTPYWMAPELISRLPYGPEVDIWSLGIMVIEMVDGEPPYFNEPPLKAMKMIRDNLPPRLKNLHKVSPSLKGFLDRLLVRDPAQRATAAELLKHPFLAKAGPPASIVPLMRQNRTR

The target of this assay is human p21 Activated Kinase 4 (PAK4), PAK4 (gene 10298) (UniProt O96013). Nature of the assay: NVS_ENZ_hPAK4: NovaScreen (NVS) Enzymatic Assay for human p21 Activated Kinase 4 (PAK4) (AID 2283189). The method, then:
NVS_ENZ_hPAK4 is a biochemical, single-readout assay that uses extracted gene-proteins in a cell-free assay. Measurements were taken 1 hour after chemical dosing in a 384-well plate.NVS_ENZ_hPAK4 is one of one assay component(s) measured or calculated from the NVS_ENZ_hPAK4 assay. It is designed to make measurements of enzyme activity, a form of enzyme reporter, as detected with fluorescence intensity signals by Fluorescence and electrophoretic mobility shift technology.Data from the assay component NVS_ENZ_hPAK4 was analyzed into 1 assay endpoint. This assay endpoint, NVS_ENZ_hPAK4, was analyzed in the positive analysis fitting direction relative to DMSO as the negative control and baseline of activity. Using a type of enzyme reporter, loss-of-signal activity can be used to understand changes in the enzymatic activity as they relate to the gene PAK4. Furthermore, this assay endpoint can be referred to as a primary readout, because this assay has produced multiple assay endpoints where this one serves a enzymatic activity function. To generalize the intended target to other relatable targets, this assay endpoint is annotated to the kinase intended target family, where the subfamily is serine/threonine kinase.
Binding assays used specific radioligands (tritiated, iodinated) with non-radioactive competitive displacement ligands in agonist or antagonist protocols (as indicated) and various reference compounds and inhibitors to titrate specific binding to receptors and transporters. Most enzyme assays (CYPs, kinases, phosphatases, proteases, HDACs) used recombinant protein and specific substrates (fluorescence mostly, some colorimetric and radioactive) and inhibitors, followed by a biochemical separation of substrate and product. All assays for the biochemical HTS were initially run in duplicate at a single concentration (10 uM for CYP450 assays and 25 uM for all others). […] Each assay was run with positive and negative controls, and concurrent controls on every plate. The follow-up (secondary) screen tested active chemical-pairs in concentration series, as well as a few additional assays not tested in the primary screen, some selected negative inactives, and several cases re-run in the concentration series for confirmatory purposes.
Consider `CCCC(CCC)C(=O)O`, for which the compound was called inactive.

As usually defined, the AC50 is the concentration giving half of the maximal activity seen. Take `CCCCCCCCCCCCCC[P+](CCCC)(CCCC)CCCC`: the AC50 was 14.5 µM (active).

Take `CC1(C)NC(=O)NC1=O`: the result was inactive.

Take `O=C(O)[C@H](O)[C@@H](O)C(=O)O`: the outcome was inactive.

As to `O=C(NO)C1(NS(=O)(=O)c2ccc(Oc3ccc(F)cc3)cc2)CCOCC1`, the compound was called inactive. Still for that read-out and setting: the result for `O=C(O)Cc1cc(I)c(Oc2cc(I)c(O)c(I)c2)c(I)c1` reads “inactive”; that for `CN(C)C(=O)NC1(c2ccccc2)CCN(CCC[C@]2(c3ccc(Cl)c(Cl)c3)CCCN(C(=O)c3ccccc3)C2)CC1`, “inactive”; that for `CC[C@H]1OC(=O)[C@H](C)[C@@H](O[C@H]2C[C@@](C)(OC)[C@@H](O)[C@H](C)O2)[C@H](C)[C@@H](O[C@@H]2O[C@H](C)C[C@H](N(C)C)[C@H]2O)[C@](C)(O)C[C@@H](C)C(=O)[C@H](C)[C@@H](O)[C@]1(C)O`, “inactive”. On the same count and under the same terms, to `O=c1c(O)c(-c2ccc(O)c(O)c2)oc2cc(O)cc(O)c12` belongs “inactive”. On to `Cc1[nH]nc2c1N=C(c1ccccc1Cl)c1cc([N+](=O)[O-])ccc1N2`, for which the half-maximal activity concentration (AC50) was 9.53 µM (active). Turning to `C[C@]12C[C@H](O)[C@H]3[C@@H](CCC4=CC(=O)CC[C@@]43C)[C@@H]1CC[C@@H]2C(=O)CO`, the compound was classed as inactive.

Take `CCCCCCCC[Si](OCC)(OCC)OCC`: the result was inactive. Same read-out and setting: the result for `CC[C@H](C)C(=O)O[C@H]1C[C@@H](C)C=C2C=C[C@H](C)[C@H](CC[C@@H]3C[C@@H](O)CC(=O)O3)[C@H]21` reads “inactive”. On the same count and under the same terms, the result for `O=c1[nH]cnc2c1ncn2[C@H]1CC[C@@H](CO)O1` reads “inactive”; that for `Cc1ccc2oc(CN(Cc3ccccc3)C(=O)Nc3c(F)cc(F)cc3F)c(-c3ccc(Cl)cc3)c2c1`, “inactive”; that for `O=C(c1ccc(OCCN2CCCCC2)cc1)c1c(-c2ccc(O)cc2)sc2cc(O)ccc12`, “inactive”. The same measure, in the same setting: the result for `COCCO` reads “inactive”. As to `CCCCCCCCCCCCc1ccccc1S(=O)(=O)O`, the concentration at half-maximal activity (AC50) was 18.1 µM (active). The same measure, in the same setting: the result for `CC1(C)CC(N=C=O)CC(C)(CN=C=O)C1` (stereo not given) reads 25 µM (active).

`CCCCc1oc2ccccc2c1C(=O)c1cc(I)c(OCCN(CC)CC)c(I)c1`: the outcome was inactive. On the same count and under the same terms, to `COc1ccc2sc(C(=O)Nc3nnn[nH]3)c(OC(C)C)c2c1` belongs “inactive”. On the same count and under the same terms, to `CC/C(=C(\c1ccccc1)c1ccc(OCCN(C)C)cc1)c1ccccc1` belongs “inactive”.

For the compound `CC[C@H](C)C(=O)O[C@H]1C[C@H](O)C=C2C=C[C@H](C)[C@H](CC[C@@H](O)C[C@@H](O)CC(=O)O)[C@H]21`, the compound was called inactive.

Regarding `COc1cc(C(=O)NC2CCN(C)CC2)ccc1Nc1ncc2c(n1)N(C1CCCC1)CC(F)(F)C(=O)N2C`, the compound was classed as inactive. `O=[Si]=O`: the compound was called inactive. On the same count and under the same terms, the result for `CC(C)(C)c1ccccc1` reads “inactive”; that for `C=CCCCCCCCCCCCC`, “inactive”. The same measure, in the same setting: to `Cc1nc(-c2ccccn2)ncc1C(=O)Nn1cc(C)c2cc(F)ccc21` belongs “inactive”; to `Cc1ncc([C@@H](CCCCCCc2ccc3c(n2)NCCC3)CC(=O)O)cn1`, “inactive”. Consider `Cc1[nH]cnc1C[C@H]1CCc2c(C)c3ccccc3n2C1=O`, for which the outcome was inactive. Regarding `NC(=O)N1C(=O)C(C(=O)c2cc(Cl)cs2)c2cc(F)c(Cl)cc21` (stereo not given), the result was inactive.

For the compound `CC(C)(c1ccc(O)cc1)c1ccc(O)cc1`, the outcome was inactive. `O=C(OCCCCCOC(=O)c1ccccc1)c1ccccc1`: the compound was classed as inactive. On the same count and under the same terms, the result for `O=Cc1ccccc1C=O` reads “inactive”; that for `c1ccc2ccccc2c1`, “inactive”; that for `CC/C(=C\C(=N/O)C(N)=O)C(C)[N+](=O)[O-]` (stereo not given), “inactive”.

`N[C@@H](Cc1cc(I)c(Oc2ccc(O)c(I)c2)c(I)c1)C(=O)O`: the outcome was inactive. For `S=C(S)NCCNC(=S)S.[Mn+2].[S-]C([S-])=NCCN=C([S-])[S-].[Zn+2]`, the AC50 was 5.61 µM (active) and 263 nM (active). Consider `FC(F)(F)C(F)(F)C(F)(F)C(F)(F)C(F)(F)C(F)(F)CCI`, for which the outcome was inactive. In the case of `S=C([S-])NCCNC(=S)[S-].[Mn+2]`, the concentration at half-maximal activity (AC50) was 5.91 µM (active).
